# TcdB inh: TcdB glycohydrolase inhibition. TcdB glycohydrolase enzymatic assay, plate reader. inhibition, % at 9.99 µM. actives 0.24% (n = 350,000). AID 652162; in the data active means inhibition above about 10%
# PriA SSB inh: inhibitors of Klebsiella pneumoniae PriA binding to SSB C-terminal tail. actives 0.6% (n = 430,000). AlphaScreen SSBct-PriA binding, biotinylated peptide. inhibition, % at 33 µM. AID 1272365; in the data active means inhibition mostly above about 37%, no sharp cut-off; inactive means mostly below about 20%;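 further: plate controls were negative control peptide for no effect and reference peptide for full effect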
# Vc quorum ag: quorum light induction in luxS cqsA deficient V. cholerae. AID 588436. activation, % at 18.7 µM. V. cholerae BH1578 lux reporter, luminescence, 6 h. actives 0.16% (n = 350,000); in the data active means activation mostly above about 9.7%, no sharp cut-off
# VHR inh abs: inhibitors of human VHR1 phosphatase (DUSP3); recombinant VHR phosphatase, pNPP absorbance; inhibition, % at 13.3 µM; actives 0.52% (n = 290,000); AID 1654; in the data active means inhibition above about 50%
# Target sequence (P51452 whole entry, looked up): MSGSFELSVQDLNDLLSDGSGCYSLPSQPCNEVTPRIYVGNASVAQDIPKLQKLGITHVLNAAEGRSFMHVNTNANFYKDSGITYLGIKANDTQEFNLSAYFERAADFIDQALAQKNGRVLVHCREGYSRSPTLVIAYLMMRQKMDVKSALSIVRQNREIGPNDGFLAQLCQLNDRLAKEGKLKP
# CCHFV vOTU inh: blocks the CCHF virus ovarian tumor domain protease. CCHFV vOTU protease, Pep-AMC fluorescence. inhibition, % at 11.5 µM. actives 0.55% (n = 370,000). AID 651958; in the data active means inhibition above about 30%; further: 0% = vehicle wells with enzyme and 100% = no enzyme wells
# SARS 3CLpro inh: SARS-CoV 3CLpro protease inhibition; actives 0.14% (n = 290,000); recombinant SARS-CoV 3CLpro, quenched FRET peptide cleavage; P0C6X7; inhibition, % at 6 µM; AID 1706; in the data active means inhibition above about 12%
# Numbers without * were called inactive; i = inactive; . = no result given. Compounds with a hit are over-represented: about 1.3% of the library has one in this group of screens.
SMILES,TcdB inh,PriA SSB inh,Vc quorum ag,VHR inh abs,CCHFV vOTU inh,SARS 3CLpro inh
O=C(NC1CCCC1)C(c1cccnc1)N(Cc1ccccc1)C(=O)c1csnn1 (stereo unspecified),0.4,-1.2,i,52.9*,-3.0,-1.4
Nc1cc2cccnc2c2ncccc12,.,151.5*,.,.,.,.
Cn1c(SCC(=O)Nc2ccc3nc(SCC(=O)N4CCCC4)sc3c2)nnc1-c1ccc(N)cc1,.,1.3,0.6,51.6*,.,1.4
O=C(Nc1nc(-c2ccccn2)cs1)c1ccno1,.,125.0*,.,.,.,.
NC(=NOC(=O)C1CCCCC1)c1cccc(Br)c1,.,-32.3,.,.,.,.
Cc1ccc(Cl)cc1S(=O)(=O)N1CCN(C(c2ccccc2)c2ccccc2)CC1,.,-13.0,.,.,.,.
CC(C)C12NC(=O)NC(=O)N1CCS2 (stereo unspecified),10.1*,-13.5,i,.,0.4,.
COc1cc(=O)n(-c2ccccc2)cc1C(=O)N1CCC(Oc2cc(C)oc(=O)c2)CC1,.,12.0,.,.,.,.
O=C(NCc1ccco1)c1nnn(-c2ccccc2)c1CSc1ncccn1,.,6.0,.,.,.,.
CC(=O)c1cccc(OCC(=O)c2cc(C)n(-c3cc(C)on3)c2C)c1,16.2*,-0.8,-0.2,14.1,-2.8,-5.3
Cc1nc2sc(C)c(C)n2c(=O)c1NC(=O)C1c2ccccc2Oc2ccccc21,.,-7.0,.,.,.,.
Cc1ccccc1Nc1ccc(S(=O)(=O)N2CCOCC2)cc1[N+](=O)[O-],-0.2,-4.8,i,5.7,2.4,1.1
O=C(NCCO)C(=O)NCC1CCCN1S(=O)(=O)c1cccs1 (stereo unspecified),2.0,-9.3,-0.7,.,-3.5,.
NS(=O)(=O)c1ccc(O)c(N2C(=O)c3cccc4c(C(=O)c5ccccc5)ccc(c34)C2=O)c1,.,46.0*,.,-4.6,.,6.6
Cc1cccc(NC(=S)NCc2ccc3c(c2)cc(C)n3C)c1C,0.1,72.1*,-0.2,5.2,18.6,0.6
O=C(c1ccc2c(c1)OCCO2)N(CCCn1ccnc1)c1nc2ccc(F)cc2s1,.,37.0*,.,.,.,.
COc1cc(O)ccc1C(=O)CCc1ccc(O)cc1,16.7*,-10.1,-1.0,17.6,7.5,6.8
CC(C)=CCOc1c2occc2cc2ccc(=O)oc12,13.5*,-15.8,i,8.6,10.8,-0.2
CCCNC(=O)c1cc(Cl)c(NC(=O)C2=C(C)OCCS2)cc1OC,1.2,-2.3,i,56.9*,16.0,-7.1
O=C(NCCCn1ccnc1)C(=O)NCC1OCCN1S(=O)(=O)c1ccccc1 (stereo unspecified),-0.2,42.7*,i,9.8,4.4,-3.9
CC1(C)CC(=O)C(N=Nc2cccc(OC(F)F)c2)=C(O)C1,.,14.0,.,.,.,.
COc1cc(OC)cc(C(=O)NC(=S)Nc2cccc(-c3nc4ccccc4[nH]3)c2)c1,.,19.0,.,.,.,.
CCOC(=O)C1C(=O)C=C(c2cccs2)CC1c1ccc(N(CC)CC)cc1 (stereo unspecified),.,4.0,.,.,.,.
COc1ccc(CNC(=O)Cc2cn(C)c3ccccc23)c(OC)c1,27.5*,4.8,-1.3,7.2,-1.5,1.3
O=C(Nc1ccc(C(F)(F)F)cc1[N+](=O)[O-])c1ccccc1,.,67.8,.,.,.,.
SMILES,TcdB inh,PriA SSB inh,Vc quorum ag,VHR inh abs,CCHFV vOTU inh,SARS 3CLpro inh
Brc1cccc(-c2ccccn2)n1,.,40.5,.,.,.,.
O=C(C1CC1)N1CCN(c2nc3ccc(Cl)cc3s2)CC1,.,0.0,.,.,.,.
O=C(CCS(=O)(=O)c1ccc(F)cc1)Nc1nc(-c2ccccn2)cs1,1.8,43.0*,-0.2,-2.2,0.1,3.8
O=C(NCC(=O)N1CCO[C@H](c2ccccc2)C1)C(=O)Nc1ccc2c(c1)OCCO2,.,-3.0,.,.,.,.
O=C(Nc1nc(-c2ccccn2)cs1)c1ccccc1F,.,94.0*,.,.,.,.
O=c1[nH]c(/C=C\c2ccc(O)c(Cl)c2)nc(O)c1[N+](=O)[O-],12.2*,-7.0,0.5,13.9,-0.3,-5.4
Cc1cc(C)n(C(=O)C(C)n2nc([N+](=O)[O-])c(Br)c2C)n1 (stereo unspecified),1.8,-2.5,i,14.7,-10.7,-2.5
CC(C)(C)c1ccc(S(=O)(=O)/N=C2\C=C(NS(=O)(=O)c3ccccc3)C(=O)c3ccccc32)cc1,0.8,.,-0.1,6.9,54.4*,6.9
O=S(=O)(NCC1CCN(Cc2ccco2)CC1)c1cc(Cl)ccc1Cl,.,-3.0,.,.,.,.
CSc1ccc(CNc2nc3ccccc3n3cnnc23)cc1,0.3,-18.9,0.7,17.2,-5.7,-2.6
CCN(C(=O)CSc1nnc(CNc2cccc(OC)c2)n1C1CCCCC1)C1CCS(=O)(=O)C1 (stereo unspecified),1.2,6.9,-0.4,54.9*,4.7,-3.8
CCOc1cc(CNc2ccc(CNc3ncn[nH]3)cc2)ccc1OCc1ccccc1,.,43.0*,-0.2,-7.2,2.5,6.2
Cc1ccc(CNc2nc3ccccc3n3cnnc23)cc1,1.5,98.3*,0.0,37.7,-6.4,-5.4
CCN(C(=O)CSc1nnc(C)n1-c1cccc(C)c1)C1CCS(=O)(=O)C1 (stereo unspecified),1.6,-9.4,-3.1,.,5.4,.
COC(=O)c1ccc(N2CCc3ccccc32)c([N+](=O)[O-])c1,2.8,52.0*,i,13.3,10.8,2.7
O=C1Cc2ccccc2C(=O)N1c1ccccc1,-4.9,-2.8,-0.7,2.2,18.7,0.8
COc1ccc(NC(=O)Cc2csc(Nc3cccc(C(F)(F)F)c3)n2)cc1OC,.,17.0*,.,.,.,.
COc1cccc(C(=O)Nc2ccc3c(c2)C(=O)N(C)[C@@H]2CC[C@H](CC(=O)NCCCN4CCOCC4)O[C@@H]2CO3)c1,12.4*,.,.,.,.,.
CC(=NNC(=O)c1ccc(Cl)c(Cl)c1)c1cccc(NC(=O)C(C)C)c1,.,-29.0,.,.,.,.
Oc1cc(-c2cccnc2)cc2cccnc12,-7.1,53.8*,i,.,-5.8,.
COc1ccc(OC)c(Nc2nc(CC(=O)O)cs2)c1,.,-5.0,.,.,.,.
CCOC(=O)c1c(C)[nH]c(C)c1C(=O)COC(=O)c1cccc(S(=O)(=O)N(CC)CC)c1,.,3.5,i,11.3,4.0,-5.8
Cc1noc(C)c1C(=O)NCc1ccccc1,.,-5.1,-0.6,11.6,0.5,1.7
O=C(Nc1ccccc1OC(F)F)c1ccc(Br)o1,.,-6.0,32.1*,9.1,-0.6,-1.9
Cc1cc2ccccn2c1C(=O)c1cc([N+](=O)[O-])cc([N+](=O)[O-])c1,0.2,49.1*,-0.3,16.7,8.8,3.0
SMILES,TcdB inh,PriA SSB inh,Vc quorum ag,VHR inh abs,CCHFV vOTU inh,SARS 3CLpro inh
COc1ccccc1OCC#CCNC(=O)[C@H]1CCCN(C)C1,.,-12.0,.,.,.,.
O=C(CSc1cccc2cccnc12)Nc1ccc(/C=C/c2ccccc2)cc1,.,49.5,.,.,.,.
CN1CCN(c2cc(-c3cc(O)c4ncccc4c3)ccn2)CC1,-44.3,66.8*,-0.8,.,11.4,.
COc1ccc(S(=O)(=O)N=C2C=C(Nc3ccc(O)cc3)C(=O)c3ccccc32)cc1,.,40.4*,.,.,.,.
O=C(CSc1nnc2n1CCCN2)c1ccc([N+](=O)[O-])cc1,8.1,1.3,i,-11.7,-1.3,1.2
c1ccc(OCCn2c(-c3cccs3)nc3ccccc32)cc1,.,-15.0,.,.,.,.
O=C(c1ccccc1)c1ccc2nc(-c3ccc(NC(=O)c4ccccc4Br)cc3)[nH]c2c1,0.7,-11.7,i,16.3,2.8,5.1

# From PubChem
